Source: PubChem
GoLoco inh red: inhibitors of human Gai1-RGS12 GoLoco interaction (red fluorophore) | Gai1:RGS12 GoLoco peptide FP, rhodamine, 10 min | Potency, µM (doses to about 61.6 µM), for the others: at the highest dose activity, negative = inhibition, most hits filed as inhibitors | AID 880 | 230,000 compounds, 0.44% hits; active = well fitted inhibition curve with a large enough effect, not every such curve was filed as active; inactive = no such curve, though single readings can be large or run the other way; note: nearly all actives have a fitted effect of over 30% in size
Target sequence (P63096 whole entry, looked up): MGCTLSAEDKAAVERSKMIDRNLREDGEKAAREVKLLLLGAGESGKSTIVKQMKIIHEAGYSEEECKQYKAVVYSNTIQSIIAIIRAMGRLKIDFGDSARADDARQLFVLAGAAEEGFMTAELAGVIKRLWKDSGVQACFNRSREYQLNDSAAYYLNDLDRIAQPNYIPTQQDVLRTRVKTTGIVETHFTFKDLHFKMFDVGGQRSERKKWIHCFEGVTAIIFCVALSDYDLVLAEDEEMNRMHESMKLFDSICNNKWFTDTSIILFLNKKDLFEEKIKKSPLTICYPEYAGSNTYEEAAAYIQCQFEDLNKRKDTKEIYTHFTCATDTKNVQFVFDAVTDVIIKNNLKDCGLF
Tau fluor counter: counter-screen for tau fibril formation inhibitors; Potency, µM (series often up to 57.7 µM), without a hit: top-dose activity change, negative = decrease; tau K18 P301L Alexa594 fluorescence, heparin fibrillization; 280,000 compounds, 0.93% hits; note: nearly all actives have a fitted effect of over 55% in size
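Human tau K18 P301L (15 uM unlabeled, 0.24 uM Alexa 594-labeled) in 100 mM sodium acetate pH 7 with 20 uM heparin, 6 hr at 37 C. ThT 30 uM added, 1 hr ambient; Alexa 594 FP and total fluorescence read at 555/632 nm.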
Tau ThT inhib: inhibitors of human tau fibril formation, thioflavin T binding | recombinant tau K18 P301L (four-repeat tau fragment), heparin-induced fibrillization, ThT fluorescence | P10636 | 270,000 compounds, 2.1% hits | Potency, µM (top dose mostly 57.4 µM), without a hit: at the highest dose activity, negative = inhibition, actives largely listed as inhibitors | AID 1460; note: nearly all actives have a fitted effect of over 55% in size
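K18 P301L tau (15 uM + 0.24 uM Alexa 594-tagged), heparin 20 uM, NaOAc pH 7, 6 h 37 C; ThT 30 uM, 1 h RT, ex 450/em 510 nm.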
JMJD2E inh: inhibitors of human JMJD2E histone demethylase. B2RXH2. JMJD2E catalytic domain, FDH-coupled NADH fluorescence (FDH is formaldehyde dehydrogenase). Potency, µM (doses to about 57.1 µM), without a hit: top-dose activity change, negative = inhibition, hits mostly inhibitors. 230,000 compounds, 1.6% hits. AID 2147; active = well fitted inhibition curve with a large enough effect, not every such curve was filed as active; inconclusive = small, poorly fitted or top-dose-only effect, or another doubt; inactive = no such curve, though single readings can be large or run the other way;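 note: 0% = wells with enzyme and -100% = buffer wells without enzyme; nearly all actives have a fitted effect of over 50% in size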
Target sequence (B2RXH2 1-337 limits assumed): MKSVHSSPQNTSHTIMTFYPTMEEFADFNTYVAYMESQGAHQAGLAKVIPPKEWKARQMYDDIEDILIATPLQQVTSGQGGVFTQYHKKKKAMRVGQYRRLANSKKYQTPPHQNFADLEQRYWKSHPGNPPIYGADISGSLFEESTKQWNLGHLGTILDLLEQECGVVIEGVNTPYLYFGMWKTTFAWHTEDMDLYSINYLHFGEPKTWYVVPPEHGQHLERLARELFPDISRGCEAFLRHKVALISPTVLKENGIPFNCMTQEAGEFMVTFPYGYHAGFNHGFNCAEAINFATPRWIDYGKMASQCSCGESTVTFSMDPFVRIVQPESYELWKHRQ
Tau fibril FP: inhibitors of human tau fibril formation. K18 P301L tau heparin fibrillization, Alexa594 FP, 6 h. Potency, µM (series often up to 57.7 µM), without a hit: at the highest dose activity, negative = inhibition, usual class: inhibitors. 280,000 compounds, 0.39% hits. AID 1468; note: nearly all actives have a fitted effect of over 55% in size
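Human K18 P301L fragment (15 uM unlabeled plus 0.24 uM Alexa 594-labeled) in 100 mM sodium acetate pH 7 with compound, aggregation induced by 20 uM heparin for 6 hr at 37 C. ThT (30 uM) added for 1 hr, then Alexa 594 FP read.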
* = called active by the depositor; ? = inconclusive; · = no result shown; ! = not active in a repeat; [ ] = another dose, or the depositor's remark. Shown are actives, neighbours in structure and some others; about 3.4% of the full set was active somewhere. Unless noted, calls come from the whole dose curve; as a rule, active = well fitted curve in the direction sought with a large enough effect; inconclusive = small, poorly fitted or top-dose-only effect, or another doubt; inactive = no such curve, though single readings can be large; an effect the other way counts as inactive or inconclusive. Unless noted, % is set by controls: 0 for no effect and ±100 for the full control effect; potency is the fitted concentration of half-maximal effect.

SMILES | GoLoco inh red | Tau fluor counter | Tau ThT inhib | JMJD2E inh | Tau fibril FP
Clc1ccc(C(c2ccccc2Cl)C(Cl)(Cl)Cl)cc1 (centres undefined) | -21.9% | · | · | · | ·
Cc1cccc(-n2c(/C=C\c3cccc(Br)c3)nc3ccccc3c2=O)c1 | · | 8.5% | 3.0% | · | 8.5%
C/C(=N\NC(=O)c1ccccc1)c1c(O)n(Cc2ccccc2)c(=O)[nH]c1=O | 5.1% | ? | · | 25.1µM* | 0.3%
CN(C)[C@@H]1C(=O)C(C(N)=O)=C(O)[C@]2(O)C(=O)C3=C(O)c4c(O)cccc4[C@](C)(O)[C@H]3C[C@@H]12 | -22.0%[14.2 µM] | · | · | · | ·
COc1ccc(N2C(=O)/C(=C/C=C/c3ccccc3[N+](=O)[O-])C(=O)NC2=S)cc1 | 7.3% | ? | 28.2µM* | ? | ?
Oc1ccc(/C=N/NP(=S)(c2ccccc2)c2ccccc2)c(O)c1O | 7.2% | ? | 25.1µM* | 14.1µM* | ?
O=c1[nH]c2ccccc2c(=O)n1-c1ccc(Cl)cc1Cl | 3.9% | -1.5% | -2.6% | ? | -4.1%
Oc1ccc(/C=N/NP(=S)(c2ccccc2)c2ccccc2)cc1O | 4.8% | 14.1µM*[quencher] | ? | ? | 12.0%
O=c1[nH]c(=S)n(-c2ccc(Cl)cc2)c(O)c1C=Nc1ccc(N2CCOCC2)cc1 | 21.0% | ? | 25.1µM* | 3.5% | -7.2%
C[C@H]1OC[C@@H](C[N+](C)(C)C)O1 | 3.98µM* | -12.6% | -14.3% | 25.1µM*! | -11.7%
CCN(CC)c1nc2ccccc2nc1C(=O)Nc1cccc(C(C)=O)c1 | · | -29.7% | ? | · | -7.8%
C#CCO | -2.1% | · | · | · | ·
CCOc1ccc2nc(N=Nc3c(O)[nH]c(=S)[nH]c3=O)sc2c1 | 19.8% | ? | 2.24µM* | -5.8% | -1.1%
CC/C=C\C/C=C\C/C=C\C/C=C\C/C=C\CCCC(=O)NCCc1ccc(O)c(O)c1 | -2.8% | ? | -14.3% | 1.7% | 0.4%
O=C1c2ccccc2C(=O)c2ccccc21 | -1.0% | -2.8% | 7.4% | 3.5% | -0.6%
CCn1c(P(C)(=O)O)nc2ccccc21 | 3.4% | -7.3% | -8.8% | 7.1% | -3.1%
Cc1ccc(N2C(=O)NC(=O)C3(Cc4ccccc4N4CCCC43)C2=O)cc1 (centres undefined) | 8.1% | -11.1% | ? | ? | -16.9%
CC(=O)C(Sc1ncnc2c1nnn2-c1ccc(F)cc1)C(=O)N(C)C (centres undefined) | 0.8% | -15.2% | 14.1µM* | -19.6% | ?
CCOC(=O)C1CCCN(c2ccc([N+](=O)[O-])c3nonc23)C1 (centres undefined) | 15.8µM* | -6.8% | ? | -4.9% | ?
Cc1cccc(-n2c(/C=C/c3c[nH]c4ccccc34)nc3ccccc3c2=O)c1 | · | 3.98µM*[quencher] | ? | · | 0.7%
O.O.[NH-]C1(C(=O)O)CCCC1.[NH-]C1(C(=O)O)CCCC1.[Ni+2] | -2.5%[14.2 µM] | · | · | · | ·
NCCc1c[nH]c2ccc(OC(=O)C(=O)O)cc12 | 9.4%[14.2 µM] | · | · | · | ·
CSCC[C@@H](N)P(C)(=O)O | -7.6%[14.2 µM] | · | · | · | ·
Cc1ccc(N/N=C/c2c(O)n(-c3ccccc3)c(=O)[nH]c2=O)cc1 | 12.7% | ? | 15.8µM* | -22.7% | ?
CC(C)CCCC1(C)C=Cc2c(O)c3c(c(CCC(C)C)c2O1)OC12C(CC4CC1C(C)(C)OC2(CCC(C)C(=O)O)C4O)C3=O (centres undefined) | 2.8% | -3.6% | ? | -10.2% | -7.3%
SMILES | GoLoco inh red | Tau fluor counter | Tau ThT inhib | JMJD2E inh | Tau fibril FP
C[Se]C[C@H](N)C(=O)O | 10.3% | -18.0% | ? | 17.8µM* | -7.2%
CC(=O)C1=C(O)C2C3c4c[nH]c5cccc(c45)CC3C(C)(C)N2C1=O (centres undefined) | 5.5% | -15.4% | -23.0% | ? | -7.2%
O=C1NC(=O)[C@]2(Cc3ccccc3N3CCN(c4ccccc4)CC32)C(=O)N1Cc1ccccc1 (some centres undefined) | 7.9% | -20.1% | 31.6µM* | -11.0% | ?
CCN1C(=O)C(=C/C=C/c2ccco2)C(=O)N(CC)C1=S | -54.8% | -13.4% | 15.8µM* | 15.8µM* | ?
C[C@H](c1ccccc1)N1CCN([C@@H](C)c2ccccc2)CC1 | 1.9%[14.2 µM] | · | · | · | ·
O=C1NC(=O)C(=Cc2ccccc2OCCOc2ccc([N+](=O)[O-])cc2)C(=O)N1 | 20.5% | -15.9% | ? | -29.0% | ?
O=C(O)C[SH+]CC(=O)O.O=C(O)C[SH+]CC(=O)O.[Cu] | 2.2%[14.2 µM] | · | · | · | ·
NCCc1ccc(S(=O)(=O)O)cc1[N+](=O)[O-] | 6.4%[14.2 µM] | · | · | · | ·
Nc1ccc2c(c1)Cc1cc([N+](=O)[O-])ccc1-2 | 44.0% | ? | 3.16µM* | 6.2% | 6.6%
CN(C)c1ccc(/C=C/C=C/c2sc3ccccc3[n+]2C)cc1 | 167.2% | ? | 6.31µM* | -1.0% | ?
CCn1nc(-c2cccs2)nc2c(=O)n(C)c(=O)nc1-2 | 6.0% | -22.1% | 17.8µM* | ? | ?
CCN1C(=O)c2ccccc2Sc2ccc(NC(=O)Nc3ccc(Br)c(C)c3)cc21 | · | ? | 13.9% | · | 15.8µM*
CC(C)c1ccc(Cc2cnc(NC(=O)c3ccc4c(c3)CC(c3ccccc3)OC4=O)s2)cc1 (centres undefined) | · | 2.5% | 14.4% | · | ?
COc1cccc(-n2c(/C=C/c3ccc(O)c(O)c3)nc3ccccc3c2=O)c1 | 17.6% | ? | ? | 31.6µM* | 9.6%
CCOc1cc2[nH]c(=O)n(CCCC(=O)N3CCN(c4cccc(Cl)c4)CC3)c(=O)c2cc1OCC | · | -29.4% | ? | · | 10.9%
Cc1cc[c]([Sb]2[O]C([C@H](O)[C@H](O)C(=O)O)[C@@H](CO)[O]2)cc1 (some centres undefined) | 1.2%[14.2 µM] | · | · | · | ·
Cc1cccc(N2C(=O)NC(=O)/C(=C\c3cnc(-c4ccccc4)nc3)C2=O)c1 | 28.4% | 1.8% | 5.4% | -6.0% | 4.3%
COc1ccc(CN2CCN(c3ncnc4sc5c(c34)CCCC5)CC2)cc1F | · | -12.2% | ? | · | 1.4%
S=C=Nc1cccc2ccccc12 | -14.1% | · | · | · | ·
c1ccc(N2CCN(c3ncnc4c3nc3n4CCCCC3)CC2)cc1 | · | -15.1% | ? | · | 9.5%
S=P(Nn1cnnc1)(c1ccccc1)c1ccccc1 | 2.3% | 1.1% | 2.9% | 12.2% | 2.9%
CNCCc1ccc(O)c(O)c1 | -5.9% | -19.0% | ? | 14.1µM* | -12.6%
